Screens deposited in PubChem BioAssay by The Scripps Research Institute Molecular Screening Center.
The list is not random: actives were taken first. Their share in the collection is about 3.5%.
FBW7 activator: activators of human E3 ligase FBW7; Q969H0; AlphaScreen FBW7–phospho-cyclin E peptide binding, activator screen; normalized activity (activation), % at 26.1 µM; hit rate 0.13% among 650,000; AID 1259310; in the data active = normalized activity above about 1.9%;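 note: purified mutant Fbw7 with reduced substrate affinity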
Target sequence (Q969H0 whole entry, looked up): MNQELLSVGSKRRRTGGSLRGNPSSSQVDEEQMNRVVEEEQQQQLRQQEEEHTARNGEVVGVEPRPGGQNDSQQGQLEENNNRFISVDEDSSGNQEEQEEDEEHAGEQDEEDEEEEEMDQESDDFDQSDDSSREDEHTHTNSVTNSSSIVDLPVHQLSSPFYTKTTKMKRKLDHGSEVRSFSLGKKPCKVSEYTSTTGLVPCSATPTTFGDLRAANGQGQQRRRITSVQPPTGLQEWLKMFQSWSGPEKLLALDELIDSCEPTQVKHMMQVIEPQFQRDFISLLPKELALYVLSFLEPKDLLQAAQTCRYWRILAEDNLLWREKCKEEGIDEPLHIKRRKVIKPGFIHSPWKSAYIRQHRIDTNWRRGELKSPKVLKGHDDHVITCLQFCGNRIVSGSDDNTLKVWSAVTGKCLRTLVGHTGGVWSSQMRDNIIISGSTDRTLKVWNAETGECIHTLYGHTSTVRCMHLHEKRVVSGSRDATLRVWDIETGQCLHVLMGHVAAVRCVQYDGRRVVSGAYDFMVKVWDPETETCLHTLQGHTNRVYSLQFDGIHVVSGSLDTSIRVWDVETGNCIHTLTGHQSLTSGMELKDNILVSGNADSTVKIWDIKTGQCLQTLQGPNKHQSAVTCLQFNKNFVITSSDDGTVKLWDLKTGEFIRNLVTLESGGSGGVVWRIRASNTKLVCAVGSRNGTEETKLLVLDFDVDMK
GPR151 ag: activators of human GPR151; Q8TDV0; PathHunter beta-arrestin GPR151 cells, luminescence; activation, % at 11.2 µM; hit rate 1% among 650,000; in the data active = activation above about 4.9%
TEAD-YAP block: TEAD-YAP interaction inhibition; HEK-TIYL cells, TEAD-Gal4/YAP UAS-luciferase luminescence; inhibition, % at 9.12 µM; hit rate 1.4% among 640,000; AID 1259422; in the data active = inhibition above about 32%
MITF primary: blocks human microphthalmia-associated transcription factor; inhibition, % at 2.6 µM; AlphaScreen MITF homodimerization, bead proximity signal; AID 1259374; hit rate 0.91% among 650,000; in the data active = inhibition above about 50%
Each line names hits and unclear results; the compound was inactive in the other large screens.

O=C(COc1cccc(Br)c1)N/N=C/c1cc(Br)ccc1O	none
COc1ccc(C(=O)/C=C\Nc2cccc(C(=O)O)c2)cc1	TEAD-YAP block 41
CNC(=O)c1ccccc1Nc1cc(Nc2ccccn2)ncc1C(F)(F)F	TEAD-YAP block 83
CC[C@H]1CN2CCc3cc(OC)c(OC)cc3C2C[C@@H]1CC1NCCc2cc(OC)c(OC)cc21 (some centres undefined)	TEAD-YAP block 95
Cc1nonc1N1CCN(C(=O)CN2Cc3ccccc3OC(c3ccsc3)C2)CC1 (centres undefined)	none
CCCCCCOc1ccc(NC(=O)CC2C(=O)N(c3ccccc3)C(=S)N2CCc2ccc(S(N)(=O)=O)cc2)cc1 (centres undefined)	none
CN1CCN(c2ccc(-c3nc4ccc(C(N)=O)cc4s3)cc2)CC1	TEAD-YAP block 44.2
Cc1cc2nccc(C3CCCN(C(=O)c4ccco4)C3)n2n1 (centres undefined)	none
CC(C)n1nc(C(=O)NN)c2ccccc2c1=O	TEAD-YAP block 51
COc1ccc(-c2nc(NCCc3ccc(O)cc3)c3ncn(-c4ccsc4)c3n2)cc1	TEAD-YAP block 56
COc1ccc2cc(/C(C)=N/NC(=O)c3ccncc3)ccc2c1	none
CC1(C)CC(OC(=O)CCN2CCCCC2)CC(C)(C)N1	none
Cc1cc(Cl)ccc1NC(=O)N[C@H]1C[C@H]2C(=O)N[C@H](CC(C)C)C(=O)N2C1	none
COc1ccc(S(=O)(=O)N2CCN(c3cc(-n4ccnc4)ncn3)CC2)c(C)c1C	TEAD-YAP block 56.5
O=C(NCCc1ccccc1)c1ccc(Cl)cc1	TEAD-YAP block 64
O=C(COc1cc(Cl)c(Cl)cc1Cl)Nc1nccs1	TEAD-YAP block 59
CC(=O)n1cc(/C=C2/N=C(c3ccccc3)OC2=O)c2ccccc21	none
Cc1cc(C)c(C#N)c(SCc2nc3cc([N+](=O)[O-])c([N+](=O)[O-])cc3[nH]2)n1	TEAD-YAP block 86
CC(=O)N1c2ccccc2NC2=C(C(=O)CCC2)C1c1cccc(Br)c1 (centres undefined)	TEAD-YAP block 37.2
CC(C)(C)P(=NC(=S)NNCCO)(N1CCCCCC1)N1CCCCCC1	TEAD-YAP block 78.3
O=C(N/N=C/c1ccc2ncccc2c1)c1ccco1	TEAD-YAP block 41
COc1ccc(Cc2noc(Cc3ccc(Cl)cc3)n2)cc1	none
Cc1cc(NC(=O)c2ccccc2)sc1C	none
CC(C)CN(CC(C)C)S(=O)(=O)CCNC(=O)c1ccc2c(c1)OCO2	none
Cc1ccc(-n2c(SCC(=O)NCc3ccccc3)nc3n[nH]c(C)c3c2=N)cc1Cl	none
O=C(N=c1sn2c(c1[N+](=O)[O-])CCCCC2)c1ccccc1	TEAD-YAP block 83.9
CCC(C)CC(=O)Nc1nc2c(s1)C(=O)CC(C(=O)N(CC)CC)C2 (centres undefined)	none
CCCC(C)C(=O)N1CCN(c2ccc(F)cc2)CC1 (centres undefined)	none
c1cnc2ccc(Nc3nc(Nc4ccc(N5CCOCC5)cc4)c4[nH]cnc4n3)cc2c1	TEAD-YAP block 79.7
COc1ccc(CC(=O)Nc2cccc(-c3nc4ncccc4o3)c2)cc1OC	TEAD-YAP block 71
Cc1nc(CNS(=O)(=O)c2ccc(-c3ccccc3)cc2)cs1	none
COc1ccc(-c2cnn3c(N4CCC[C@H]4CO)ccnc23)cc1	TEAD-YAP block 57
CN1CCC(=NNC(=O)c2sc3ccccc3c2Cl)CC1	none
Cn1cccc(C(=O)Nc2ccc(CN3CCN(c4ccccn4)CC3)cc2)c1=O	TEAD-YAP block 46
Cc1cc(C)cc(NC(=O)C2C3C=CC4(O3)C2C(=O)N(Cc2ccc(Cl)cc2)C4C(=O)NC2CCCCC2)c1 (centres undefined)	none
Cc1cc(OCC(=O)Nc2ccc(F)cc2)ccc1[N+](=O)[O-]	none
CN(C)c1ccc(Nc2nc(N3CCOCC3)c3ccccc3n2)cc1	TEAD-YAP block 42
Cc1ccc(/C=C/C(=O)Nc2ccc3ccccc3c2)o1	none
COC(=O)c1c(N)sc(C(=O)Nc2ccc(C)cc2C)c1C	TEAD-YAP block 75.7
Cn1c(=O)c2ncn(CC(=O)N/N=C/c3cc(Br)ccc3O)c2n(C)c1=O	MITF primary 63
COc1cc(C(=O)NNC(=S)Nc2ccc(Br)cc2)ccc1O	none
CCc1cc(-c2onc(C)c2-c2ccc(OC)cc2)c(O)cc1OC	TEAD-YAP block 45
Cc1c(C(=O)Nc2nnc(-c3ccccc3)s2)cccc1[N+](=O)[O-]	none
Cc1ccc(NC(=S)NCc2ccccc2)cc1NS(C)(=O)=O	none
O=C(O)CCCCCNC(=O)COc1ccc(Cl)cc1Cl	TEAD-YAP block 69.2
Cc1ccc(N(CC(=O)NCc2ccccc2C)S(C)(=O)=O)cc1C	none
Cc1cnc(Nc2ccncn2)nc1NCc1cccc(C(F)(F)F)c1	none
Cc1ccc(-c2cnn3c(NCc4cccs4)ccnc23)cc1	none
CCOc1ccc(C(=S)N2CCCC2)cc1	none
O=S(=O)(Nc1cccc(N2CCC(NCCc3ccco3)CC2)c1)c1ccc(F)cc1	MITF primary 60.8
CCOC(=O)CN1C(=O)S/C(=C/c2cc(OC)c(OC)cc2Cl)C1=O	none
CCc1nnc(NC(=O)c2ccccc2[N+](=O)[O-])s1	none
O=C(Nc1ccccc1O)c1cccc(S(=O)(=O)N2CCCCC2)c1	none
CC(=O)N[C@H]1[C@H](Oc2ccc(Cl)cc2Cl)O[C@H](CO)[C@@H](O)[C@@H]1O	none
Cc1ccc(NS(=O)(=O)c2cc(Br)cc3c2N(C(=O)C2CC2)CC3)cc1	TEAD-YAP block 39.8
O=C(COc1ccccc1Cl)Nc1nccs1	TEAD-YAP block 91
CC(=O)c1cccc(NC(=O)Cn2ccc([N+](=O)[O-])n2)c1	none
CCN(CC)c1ccc2cc(Cl)c(=O)oc2c1	none
CCN(CC)CCN1C(=O)C2(SC(NC(C)=O)=NN2C(C)=O)c2ccccc21 (centres undefined)	none
CC(Oc1ccccc1)C(=O)Nc1ncc(Cc2ccccc2)s1 (centres undefined)	TEAD-YAP block 42
CCCCOC(=O)c1cccc(NC(=O)COc2ccc(Br)cc2Br)c1	TEAD-YAP block 58
O=C(Nc1ccc(N2CCOCC2)cc1)c1csc(Br)n1	TEAD-YAP block 52
Cc1c(Cl)cccc1N(CC(=O)Nc1ccccc1Cl)S(C)(=O)=O	none
Cc1ccc(C(=O)On2c(-c3ccc(Br)cc3)nc3ccccc3c2=O)cc1C	none
CC1CCN(Cc2cc([N+](=O)[O-])c(O)c3ncccc23)CC1	none
COc1cc(OC)cc(-n2nc(C(=O)NCCc3ccc(OC)c(OC)c3)c3ccccc3c2=O)c1	none
O=CN/N=C/c1c2ccccc2cc2ccccc12	none
COc1ccc(CC(=O)NCc2ccc(F)cc2)cc1	TEAD-YAP block 46
CNC(=O)c1ccccc1Nc1cc(Nc2ccc(C(=O)N3CC[C@H](O)C3)cc2OC)ncc1C(F)(F)F	TEAD-YAP block 33
COc1ccccc1OCCN1CCN(c2ccccc2)CC1	none
